The values that follow come from PubChem BioAssay (EPA / NIEHS).

Active and inactive are the calls of the source. How the source made its calls: active means hit-call score of the fitted dose curve at least 0.9, where 1 is the maximum; inactive means score below 0.9.

Read-out in this experiment: Interleukin 17A (IL17A), IL17A (gene 3605)
Nature of the experiment: BSK_BT_xIL17A: BioMAP Diversity Plus: BT Assay for Interleukin 17A (IL17A) Biomarker Activity (AID 2284229). The settings on record: primary human B cells with PBMC. How it is done:
BSK_BT is a cell-based, multiplexed-readout assay that uses B cell and peripheral blood mononuclear cells, a human vascular primary cell co-culture, with measurements taken at 24 hours after chemical dosing in a microplate: 96-well plate.BSK_BT_xIL17A is an assay component measured in the BSK_BT assay. It measures secreted IL-17A related to regulation of gene expression using LumineX xMAP technology.Data from the assay component BSK_BT_xIL17A was analyzed at the endpoint, BSK_BT_xIL17A, in the positive analysis fitting direction relative to DMSO as the negative control and baseline of activity. Using a type of cytokine quantitation reporter, gain or loss-of-signal activity can be used to understand protein changes. To generalize the intended target to other relatable targets, this assay endpoint is annotated to the 'cytokine' intended target family, where the subfamily is 'interleukins'.
The levels of cell surface (or secreted, indicated by the prefix "s") biomarker endpoints were measured by ELISA. Overt cytotoxicity to cells in confluent adherent cultures (all systems other than the BT system) was assessed by measuring total protein levels using sulforhodamine B (SRB) staining in parallel cultures at the time of biomarker measurements, indicated as SRB endpoints. For proliferation assays for adherent cell types, individual cell types are cultured at sub-confluence and relative cell numbers quantified by SRB staining at time points optimized for each system (48 h: 3C and CASM3C systems; 72 h: BT and HDF3CGF systems; 96 h: SAg system). SRB was performed by staining cells with 0.1% SRB after fixation with 10% TCA and reading wells at 560 nm.Viability and proliferation of PBMC (T cells) was quantified by Alamar Blue reduction for the SAg and BT systems. For PBMC viability (referred to as PBMC Cytotoxicity within the assay endpoint names), cells were plated (75,000/well in a 96-well plate) and then chemical samples added for 1 h before addition of activators, SEB and TSST-1 (20 ng/mL final concentration each). Cells were incubated for 90 h. Then, Alamar Blue (20 uL/well) (Invitrogen, Cat DAL1100) was added for 6 h, and the plates were read with a fluorescence microplate reader at 546/580 nm (excitation/emission). For PBMC proliferation, cells were plated and activated as above but incubated for only 16 h prior to addition of Alamar Blue. Plates were read after 6 h.
In general, AC50 refers to the concentration at which the activity in the assay is half-maximal. `O=C1CCCCCCCCCCCCCCO1`: the AC50 was 25.2 µM (active).
As to `O=C=NC1CCC(CC2CCC(N=C=O)CC2)CC1` (stereo not drawn), the result was inactive.
`CC(=O)O[C@]1(C(C)=O)CC[C@H]2[C@@H]3C[C@H](C)C4=CC(=O)CC[C@]4(C)[C@H]3CC[C@@]21C`: the outcome was inactive.
In the case of `CCn1c2ccccc2c2cc(N)ccc21`, the result was inactive.
Same read-out and setting: as for `O=C(O)c1cn(C2CC2)c2cc(N3CCNCC3)c(F)cc2c1=O`, the entry is “inactive”; as for `Cc1ccc(O)c(C(C)(C)C)c1`, “inactive”.
Same read-out and setting: as for `C=C(C)C(=O)O[C@H]1C[C@@H]2CC[C@@]1(C)C2(C)C`, the entry is “inactive”; as for `CC1CCC(C(C)CS)CC1S` (stereo not drawn), “inactive”.
For `O=[N+]([O-])c1cc(C(F)(F)F)ccc1Cl`, the outcome was inactive.
Same read-out and setting: as for `C=C[Si](OCC)(OCC)OCC`, the entry is “inactive”; as for `CC(C)(COC(=O)c1ccccc1)COC(=O)c1ccccc1`, “inactive”.
Same read-out and setting: as for `CCCCCCCCCC=O`, the entry is “inactive”; as for `CC(=O)Nc1ccccc1O`, “inactive”; as for `CC(C)c1ccc(C(C)C)cc1`, “inactive”.
The same measure, in the same setting: under `CCCCCCCCC=O` stands “inactive”; under `CCCCC(CC)COC(=O)/C=C\C(=O)OCC(CC)CCCC` (stereo not drawn), “inactive”.
For the compound `N#Cc1ccc(CC(=NNC(=O)Nc2ccc(OC(F)(F)F)cc2)c2cccc(C(F)(F)F)c2)cc1`, the result was inactive.
On the same count and under the same terms, as for `CCc1c(C)cc(N)c(CC)c1N`, the entry is “inactive”.
Same read-out and setting: under `CCCCC(CC)COCCC#N` (stereo not drawn) stands “inactive”; under `Cc1ccc2n[nH]nc2c1`, “inactive”.
With `CCCCC/C=C/C=C/C=O`, the AC50 was 20 µM (active).
Turning to `c1ccc2c(c1)c1cccc3ccc4cccc2c4c31`, the outcome was inactive.
Turning to `O=C(O)C[C@H](O)C[C@H](O)/C=C/c1c(C2CC2)nc2ccccc2c1-c1ccc(F)cc1`, the AC50 was 2.42 µM (active).
The same measure, in the same setting: as for `BrC1CCC(Br)C(Br)CCC(Br)C(Br)CCC1Br` (stereo not drawn), the figure is 17.4 µM (active).
On to `Cc1ccc(Nc2ccc(O)c3c2C(=O)c2ccccc2C3=O)cc1`, for which the result was inactive.
The same measure, in the same setting: under `CC1COc2ccccc2N1C(=O)C(Cl)Cl` (stereo not drawn) stands “inactive”; under `Nc1cc([N+](=O)[O-])ccc1Cl`, “inactive”.
Still for that read-out and setting: as for `COC(=O)c1ccc(C)cc1`, the entry is “inactive”.
Take `O=C1OC2(c3cc(Br)c(O)c(Br)c3Oc3c2cc(Br)c(O)c3Br)c2c(Cl)c(Cl)c(Cl)c(Cl)c21`: the AC50 is 9.94 µM (active).
Still for that read-out and setting: as for `C#C[C@]1(O)CC[C@H]2[C@@H]3CCC4=Cc5oncc5C[C@]4(C)[C@H]3CC[C@@]21C`, the figure is 24.4 µM (active).
For `CNC[C@H](O)c1cccc(O)c1`, the outcome was inactive.
The same measure, in the same setting: as for `CN(CCOc1ccc(CC2SC(=O)NC2=O)cc1)c1ccccn1` (stereo not drawn), the entry is “inactive”; as for `CCCCCCCCCCCCCCCCCC(=O)OCC(CC)CCCC` (stereo not drawn), “inactive”.
Same read-out and setting: under `CC(C)Oc1ccccc1O` stands “inactive”; under `c1ccc2sc(SN(C3CCCCC3)C3CCCCC3)nc2c1`, “inactive”; under `O=P(c1ccccc1)(c1ccccc1)c1ccccc1`, “inactive”.
Regarding `O=C(O)c1cn(-c2ccc(F)cc2)c2cc(N3CCNCC3)c(F)cc2c1=O`, the outcome was inactive.
On the same count and under the same terms, as for `CC(=O)/C=C/C1=C(C)CCCC1(C)C`, the entry is “inactive”.
